Compound activity deposited in PubChem BioAssay by National Center for Advancing Translational Sciences (NCATS).
IL-1B inflam inh: inhibitors of inflammasome signaling (IL-1 beta secretion). AID 743279. actives 4.7% (n = 360,000). THP-1 LPS/ATP IL-1B secretion, AlphaLISA, 16 h; stronger effect = lower value. activity change, % at 57.5 µM; in the data active = activity change below about -50%; inconclusive = mostly about -30% to -49%; note: % is set by controls: 0 for no effect and ±100 for the full control effect
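THP-1 cells pretreated 1 hr with compounds (up to 57.5 uM final), then stimulated with LPS (250 ng/mL final) plus ATP (1.25 mM final); secreted IL-1B measured by AlphaLISA after 16 hr, decreased signal indicating inhibition.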
Chronic BCR inh: chronic active BCR signaling inhibition; Potency, µM (titrated, usually from 46.1 µM), without a hit: at the top dose activity change, negative = inhibition, actives largely listed as inhibitors; AID 493014; ABC-DLBCL IkBa-CBG/CBR reporter, luminescence ratio, 4 h; actives 0.05% (n = 340,000); active = well fitted inhibition curve with a large enough effect in the signal ratio, with a control signal flat, not every such curve was filed as active; inconclusive = small, poorly fitted or top-dose-only effect, or effect the other way, or a change in a side signal; the % refers to the signal ratio;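 note: potency is the fitted concentration of half-maximal effect; plate controls were basal doxycycline-induced cells for no effect and cells given 10 µM MG132 for full effect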
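Compounds up to 46 uM were incubated four hours with TMD8 cells whose green CBG68 luciferase is fused to IkappaBalpha; red CBR luminescence normalised the signal, and concentration-effect curves were fitted to fusion, red and ratio data.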
DT40 TDP1 CPT: DT40-hTDP1 cell growth loss with CPT. chicken DT40 Tdp1-/-;hTDP1 cells + 20 nM CPT, ATP luminescence, 48 h. Potency, µM (doses to about 46.2 µM), inactives show at the top dose activity change, negative = growth inhibition, most hits filed as inhibitors. actives 12% (n = 420,000). AID 686979; note: potency is the fitted concentration of half-maximal effect; % is set by controls: 0 for no effect and ±100 for the full control effect; nearly all actives have a fitted effect of over 55% in size
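Cell growth measured by CellTiter-Glo luminescence after a minimum 48 h, 37 C compound exposure with 20 nM CPT in Tdp1-knockout DT40 cells stably expressing hTDP1, seeded 400/well; qHTS titration format.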
DT40 TDP1 no CPT: qHTS for Inhibitors of human tyrosyl-DNA phosphodiesterase 1 (TDP1): qHTS in cells in absence of CPT | DT40 Tdp1-/- hTDP1 cells, no CPT, ATP luminescence, 48 h | Potency, µM (highest dose often 46.2 µM), without a hit: at the top dose activity change, negative = growth inhibition, actives largely listed as inhibitors | actives 15% (n = 420,000) | AID 686978, 2013; note: potency is the fitted concentration of half-maximal effect; % is set by controls: 0 for no effect and ±100 for the full control effect; nearly all actives have a fitted effect of over 55% in size
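Camptothecin absent (DMSO only). Human TDP1-complemented DT40 knockout cells, 400 cells/well, 37 °C for minimum 48 hr; ATP measured via CellTiter-Glo, 30 min dark incubation, luminescence.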
SW480 rerep: DNA re-replication induction in SW480 cells; Potency, µM (highest dose often 46.1 µM), without a hit: at the top dose re-replication activation, hits mostly activators; actives 1.8% (n = 340,000); SW480 DNA re-replication, Hoechst DNA content imaging, 48 h; note: potency is the fitted concentration of half-maximal effect; % of control where 0% means no effect; nearly all actives have a fitted effect of over 55% in size
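Cells (250 per well) received 23 nL compound or DMSO by pin tool and were kept 48 hr at 37 C, 5% CO2. Nuclei were then stained with Hoechst for 40 min and scanned for DNA content.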
MCF10A rereplic: DNA re-replication induction in MCF 10a cells. MCF 10A DNA re-replication, Hoechst nuclear intensity, 48 h. Potency, µM (top dose mostly 46.1 µM), for inactives: at the highest dose activity, positive = re-replication, usual class: activators. actives 2.9% (n = 350,000). AID 624296; note: potency is the fitted concentration of half-maximal effect; % of control where 0% means no effect; nearly all actives have a fitted effect of over 50% in size
The depositor's hits bear a star; i = inactive; ? = inconclusive; / = no result given. In the library only some 19% were active in any assay of this set; here they are far more common. Unless noted, calls come from the whole dose curve; as a rule, active = well fitted curve in the direction sought with a large enough effect; inconclusive = small, poorly fitted or top-dose-only effect, or another doubt; inactive = no such curve, though single readings can be large; an effect the other way counts as inactive or inconclusive.

SMILES	IL-1B inflam inh	Chronic BCR inh	DT40 TDP1 CPT	DT40 TDP1 no CPT	SW480 rerep	MCF10A rereplic
Cc1ccc(S(=O)(=O)Nc2ccc3c(c2)OCCO3)cc1	-7.6	1.7%	-25.0%	?	-11.6%	11.1%
COc1ccccc1N1CCN(C(=O)c2ccc(Nc3nc4ccccc4n4nnnc34)cc2)CC1	/	/	9.2µM*	?	/	/
CCCCCn1c(-c2ccc(OC)c(OC)c2)nc2ccccc21	/	/	?	7.31µM*	/	/
Cc1cc(C)cc(NC(=O)[C@H](NC(=O)[C@@H]2Cc3ccccc3CN2)c2ccccc2)c1	11.8	?	?	25.9µM*	26.4%	65.3%
COc1cc(C2Nc3ccccc3C(=O)N2c2ccccc2)c(Br)cc1OCC(=O)O (centres undefined)	0.0	?	-12.3%	-20.8%	23.1µM*	-6.2%
C=C(C)COc1ccc(-c2nc(N)ncc2-c2ccc(OC)c(OC)c2)c(O)c1	-28.2	?	?	?	13.0%	?
CC(C)CNC(=O)c1cc(=O)[nH]c2ccc(S(=O)(=O)Nc3ccc(F)cc3)cc12	6.8	1.3%	-16.9%	-5.5%	-1.8%	?
CCC(C(=O)Nc1ccc(C(=O)OC)cc1)n1c(=O)c(-c2ccccc2NC(C)=O)nc2ccccc21 (centres undefined)	/	/	14.6µM*	3.26µM*	/	/
CCOc1cc(/C=N/O)cc(Br)c1OCC	-1.8	4.1%	-2.4%	-28.3%	-1.8%	?
O=C(Nc1cccnc1)c1ccc2nc(-c3ccccc3)c(-c3ccccc3)nc2c1	-9.5	4.3%	23.1µM*	14.6µM*	-31.8%	?
OC(c1ccccc1)(c1nc(-c2ccc3ccccc3c2)cs1)C(F)(F)F (centres undefined)	-15.3	/	20.6µM*	?	/	/
COC(=O)[C@]1(Cc2ccccc2)N[C@H](c2ccc(-c3cc(C(C)=O)cs3)cc2)[C@@H]2C(=O)N(C)C(=O)[C@@H]21	3.4	-12.9%	16.4µM*	23.1µM*	4.1%	-9.2%
O=C(CN1CCCCCCC1)Nc1cccc(Cl)c1Cl	45.0	-15.7%	-26.5%	?	-2.4%	?
CC1(C(=O)NS(=O)(=O)c2ccccc2)CCN1C(=O)CC1CCCCC1 (centres undefined)	19.5	/	-3.7%	-5.9%	/	/
CCNC(=S)N1N=C2c3ccccc3CCC2C1c1ccc(F)cc1 (centres undefined)	13.6	-7.9%	?	23.1µM*	28.8%	6.51µM*
Cc1ccnc(NC(=O)c2ccc(OCc3c(C)noc3C)cc2)c1	2.7	?	-22.6%	-19.9%	-6.5%	2.4%
CCC1(c2ccc(F)cc2)NC(=O)N(CC(=O)N2c3ccccc3CC2C)C1=O (centres undefined)	3.7	-3.3%	?	?	-3.5%	-0.2%
Cc1ccc(N(CC(=O)NC2CCCCC2)S(=O)(=O)c2cccs2)cc1	1.7	-9.6%	-13.0%	-20.9%	-10.3%	-1.7%
Cc1nc2nncn2c(Nc2ccccc2)c1C	/	/	20.6µM*	18.4µM*	/	/
COc1ccc(N2CCN(S(=O)(=O)CCNC(=O)COc3ccc(Cl)cc3)CC2)cc1	-14.3	-2.1%	?	0.0%	?	7.8%
Cc1csc(NC(=O)CSc2nsc(SCC(=O)Nc3nc(C)cs3)c2C#N)n1	-8.9	?	15.8µM*	12.6µM*	21.1%	?
Cc1cc(C(C)(C)C)cc(CN2CCN(S(=O)(=O)c3cccs3)CC2)c1O	-13.0	/	-6.5%	0.184µM*	/	/
Cc1nn(C)c(C(=O)NCc2ccc(Cl)cc2)c1Cl	-9.1	-5.2%	4.11µM*	4.11µM*	-13.3%	-1.0%
Cc1ccc(C)c(NC(=O)C(C)n2c(=O)cc(C(F)(F)F)c3c(C)nn(C)c32)c1 (centres undefined)	/	/	-19.8%	2.2%	/	/
Cc1ccc2cc(C)c(N3CCN(c4ccccn4)CC3)nc2c1	?	?	18.4µM*	?	-0.9%	?
SMILES	IL-1B inflam inh	Chronic BCR inh	DT40 TDP1 CPT	DT40 TDP1 no CPT	SW480 rerep	MCF10A rereplic
Cn1cccc1C(=O)N1CCC2(CC1)CN(C(c1ccccc1)c1ccccc1)C2	/	/	?	11.6µM*	/	/
COc1ccc(Cn2c(CO)cnc2SCc2ccc(C)cc2)cc1	/	/	18.4µM*	?	/	/
CC1CN(CC(O)COc2ccc(C#N)cc2)CCN1CC(O)COc1ccc(C#N)cc1 (centres undefined)	30.4	0.5%	20.6µM*	23.1µM*	-1.3%	-6.3%
Cc1onc(-c2ccccc2Cl)c1C(=O)N1CCN(C/C=C/c2ccccc2)CC1	-51.9*	-6.7%	?	10µM*	?	?
Cc1ccc(-c2cc3nc(NCCc4ccncc4)n(C)c(=O)c3s2)cc1	-1.3	/	23.1µM*	?	/	/
Oc1ccc(C[C@H]2CNC(=S)N2CC2CCCN2C[C@H](Cc2ccccc2)N2C[C@H](Cc3ccc(O)cc3)N(CC3CCCCC3)C2=S)cc1 (some centres undefined)	?	/	?	20.6µM*	/	/
O=S(=O)(c1cccc(F)c1)N1CCCN(c2ccc(C(F)(F)F)cn2)CC1	?	20.8%	0.0%	-4.1%	-4.2%	1.3%
COc1cc(NC(=O)c2ccc(F)cc2)ccc1NC(=O)c1cc2ccccc2o1	9.6	-0.2%	-22.2%	7.8%	?	?
O=C(c1cccc(S(=O)(=O)N2CCOCC2)c1)N1CCN(C/C=C/c2ccccc2)CC1	6.6	?	?	?	12.5%	?
COc1ccccc1NC(=O)c1cccc2c(Br)cccc12	9.2	?	-27.7%	?	0.3%	3.1%
CCN(CC)S(=O)(=O)c1ccc2oc(Nc3ccc4c(c3)OCCO4)nc2c1	20.7	-0.1%	16.4µM*	23.1µM*	-3.3%	-5.3%
CCCCC[C@H](O)/C=C/[C@@H]1[C@H]2C/C(=C/CCCC(=O)O)C[C@H]2C[C@H]1O	/	/	-24.6%	-13.0%	/	/
CCOC(=O)c1sc2nc(CC(=O)OC)nc(NCc3ccc(Cl)cc3)c2c1C	?	-8.8%	4.11µM*	5.8µM*	1.3%	-2.9%
COC(=O)c1ccc(NC(=O)C(=O)NCC(c2cccnc2)N2CCN(c3ccccc3)CC2)cc1 (centres undefined)	/	-14.6%	-19.8%	-18.9%	/	/
